Laboratory results: ChEMBL document CHEMBL4513216, “Probing the Open Global Health Chemical Diversity Library for Multistage-Active Starting Points for Next-Generation Antimalarials” (ACS Infect Dis, 2020)
Among all 69,000 compounds or so, about 8,600 (12%) showed an effect of 50% or more. This excerpt belongs to a sample that is enriched for strong results.

These compounds were tested on Plasmodium berghei (assay: Screen against P. berghei liver stage (PbLuc), transformed with Luciferase, at 10uM). Conditions: tested at 10 uM.
Format: functional, HepG2

Structure (SMILES) | INHIBITION [%]
CCN(CC)S(=O)(=O)c1ccc2c(c1)N(Cc1cccnc1)C(=O)CS2 | -3.5
Cc1cc(C(=O)NCc2cccnc2N(C)C)c(C)o1 | 26.3
CC(C)C1CN(C(=O)c2cn3ccccc3n2)CCCN1CC1CC1 (stereo not drawn) | 47.6
CS(=O)(=O)N1C[C@@H](NC(=O)c2ccno2)[C@@H]2OCCC[C@@H]21 | 36.7
O=C(c1ccc2c(c1)CCCC2)N1CCCC(n2cncn2)C1 (stereo not drawn) | 19.6
Cc1cc(C)n(C2CN(c3ncnc4c3CCNCC4)C2)n1 | 40.5
CC(C)(N)c1cn(C2CCN(C3CCSCC3)CC2)nn1 | -7.77
CCNc1ncc(C)c(-c2cnn(C)c2)n1 | 27.6
Cc1ncc2c(n1)CN(Cc1nc3c(F)cccc3[nH]1)CC2 | 0.902
O=c1c(=CS(=O)(=O)Nc2ccccc2)[nH]c(=O)n2cccc12 | -63.5
Cc1nn(C)c(C)c1C1CCCN1Cc1cccc(C(N)=O)c1 (stereo not drawn) | 5.37
N#Cc1ccccc1Cn1cncn1 | 25.3
Cc1noc(-c2cnc(NC3CC3)nc2-c2ccco2)c1C | 7.9
COCC1COCCC12CCN(C(=O)Cc1ccc(F)cc1)CC2 (stereo not drawn) | 0.542
N#Cc1ccc(CNCCS(=O)(=O)N2CCc3ccccc32)cc1 | 60.3
CC(C)n1cnnc1CN(C)C(=O)c1cnn2ccccc12 | 38.2
OC1(CNCCc2csc(-c3ncccn3)n2)CCNC1 (stereo not drawn) | 39.3
CC(C)n1c2ccccc2c2c1cc(C(=O)N(C)C)n2C(=O)N(C)C | 47.5
Cc1n[nH]c(C)c1-c1cc(-c2cc[nH]c2)nc(N)c1C#N | 28
Cc1ccc(N2CCN(C3CCc4ccccc4C3)CC2)nn1 (stereo not drawn) | 53.9
CCS(=O)(=O)CC(=O)NC(C)c1ccccc1Oc1ccccc1 (stereo not drawn) | -3.94
CC(=O)Nc1ccc(CCC2(NC(=O)C3CCCO3)CCCCC2)cn1 (stereo not drawn) | -1.16
CCOC(=O)C1CCN(C(=O)c2cc(OCC)c3ccoc3c2)CC1 | -13.9
Cc1nn(C)c2c(NCc3cccnc3)nc(C(C)C)nc12 | -34
COCc1ncn2c1CN(C(=O)c1cnc3ccccc3c1)CC2 | 33.2
Cc1nccn1-c1cncc(C2CCCN2Cc2ccccc2)n1 (stereo not drawn) | 36.7
O=C(Nc1ccccc1)[C@H]1C[C@H]2CN(S(=O)(=O)C3CC3)C[C@@H]1O2 | 30.3

Structure (SMILES) | INHIBITION [%]
COC(=O)CC(NC(=O)c1cccc(N2CCCC2=O)c1)c1cccs1 (stereo not drawn) | 62.8
CCc1c(C)sc2nc3n(CCN4CCOCC4)nc(SC)n3c(=O)c12 | 17.7
CCC(=O)N1CCC2(CC1)CN(CCO)Cc1ccccc12 | -16.2
COCC1CC2(CCN(Cc3ccccn3)CC2)CN1C(C)C (stereo not drawn) | -2.27
CN1CC(=O)N(c2ccccc2)CC12CCN(Cc1nccn1C)C2 (stereo not drawn) | 7.31
FC(F)(F)C1CCc2nnc(CNCc3ccsc3)n2C1 (stereo not drawn) | 37
CC1COCCN1C(=O)COc1ccc(Oc2ccccn2)cc1 (stereo not drawn) | 8.99
Cc1cn(CC(=O)N(C)Cc2cccc3ncccc23)c(=O)[nH]c1=O | -12.8
CN1CCCC2(CCN(Cc3cncn3C3CCCCC3)C2)C1=O (stereo not drawn) | 62.1
Cn1ccnc1CNC(=O)N(CCCO)C1CCCc2ccccc21 (stereo not drawn) | -17.4
CC1CCCN(CCNC(=O)c2ccn(-c3cccc(F)c3)n2)C1 (stereo not drawn) | 51.1
Cc1cnc(N2CCCC(O)C2)nc1-c1ccnn1C (stereo not drawn) | 16.6
CO[C@@H]1CCN(Cc2cnn(C)c2)[C@@H]2CN(Cc3cccnc3)C[C@@H]21 | 5.96
O=C(NCc1cnc2n1CCN(CC1CCOCC1)C2)c1ccno1 | 50.3
O=C(c1ccccc1F)N1CCN(c2ccc(-n3cccc3)nn2)CC1 | 55.9
CN(Cc1ccccc1)C1COC2(CCN(Cc3nccs3)CC2)C1 (stereo not drawn) | 37
O=C(Cn1ccnc1)N1C[C@@H]2CC[C@H](Oc3ccccc3Cl)[C@@H]2C1 | 53.5
Cc1ccc2c(n1)N(CCN(C)C)CCN(C(=O)N1CCOCC1)C2 | 18.3
CCN(Cc1cnn(C)c1)C[C@H]1CC[C@@H](Cc2ccc(C)nc2)O1 | 12.9
Cc1cnn(Cc2cccc(OCC(N)=O)c2)c1 | 40.7
COC[C@@]12CCO[C@@H]1CCN(C(=O)COc1ccccc1OC)C2 | -19.9
O=C(C1CCC1)N1C[C@@H]2CN(Cc3ccncc3)C(=O)[C@@H]2C1 | 50.3
CN(CC(=O)NCC(F)(F)F)Cc1nc2c(s1)CCCC2 | 46.7
CN(CCCc1cc(-c2ccccc2)no1)S(C)(=O)=O | -42.55
CCC1CCCCN1C(=O)Cn1cnc(C#N)n1 (stereo not drawn) | 47.9
COCC(=O)NC(C)c1sc(-c2ccccc2F)nc1C (stereo not drawn) | 84.2
